NPC1 prom act = qHTS Assay for NPC1 Promoter Activators; actives 2.4% (n = 320,000); Huh7 NPC1 promoter luciferase reporter, 24 h; AID 485313, 2010; Potency, µM (titrated, usually from 9.22 µM), hits mostly activators; also: nearly all actives have a fitted effect of over 60% in size
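Luminescence read-out of NPC1 promoter-driven luciferase in stably transfected Huh7 cells; compounds delivered in DMSO and left 24 h at 37C, 5% CO2, qHTS titration format.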
ELG1 genotoxic = qHTS screen for small molecules that induce genotoxicity in human embryonic kidney (HEK293T) cells expressing luciferase-tagged ELG1. HEK293T ELG1-luciferase reporter, luminescence, 16 h. Potency, µM (highest dose often 46 µM), most hits filed as activators. actives 1.3% (n = 330,000); also: nearly all actives have a fitted effect of over 60% in size
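HEK293T cells expressing luciferase-tagged ELG1 were exposed to compound or DMSO vehicle for 16 hr at 37 °C and 5% CO2. Luciferase activity was then measured with ONE-Glo after 30 min at room temperature.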
SMN2 splice up = qHTS Assay for Enhancers of SMN2 Splice Variant Expression; HEK293 SMN2-luciferase splicing reporter, luminescence, 30-36 h; AID 1458, 2008; actives 2.8% (n = 210,000); Potency, µM (titrated, usually from 46.1 µM), hits mostly activators; also: nearly all actives have a fitted effect of over 55% in size
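HEK293 cells carry an SMN2 minigene-luciferase reporter in which exon 7 inclusion puts luciferase in frame. Cells were seeded at 2000 cells/well, attached for 10-12 hours, then exposed to compounds for 30-36 hours at 37C before ONE-Glo luminescence.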
Rab9 promoter act = qHTS Assay for Rab9 Promoter Activators | Huh7 Rab9 promoter-luciferase reporter, luminescence, 24 h | Potency, µM (series often up to 9.22 µM), actives largely listed as activators | actives 2.8% (n = 320,000); also: nearly all actives have a fitted effect of over 60% in size
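Cells were plated at 1500 per well in reduced-serum medium with 10% FBS and left 2 h. Compound in DMSO was then added for 24 h at 37 °C. Reporter signal was read by luminescence after 10 min with luciferase detection reagent.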
FLuc modulator = qHTS profiling assay for firefly luciferase inhibitor/activator using purifed enzyme and Km concentrations of substrates (counterscreen for miR-21 project); Luciferin 4-monooxygenase (Photinus pyralis), P08659; purified FLuc, Km substrates, luminescence inhibition; Potency, µM (top dose mostly 57.5 µM), most hits filed as inhibitors; actives 6.9% (n = 360,000); also: nearly all actives have a fitted effect of over 55% in size
Target sequence (P08659 whole entry, looked up): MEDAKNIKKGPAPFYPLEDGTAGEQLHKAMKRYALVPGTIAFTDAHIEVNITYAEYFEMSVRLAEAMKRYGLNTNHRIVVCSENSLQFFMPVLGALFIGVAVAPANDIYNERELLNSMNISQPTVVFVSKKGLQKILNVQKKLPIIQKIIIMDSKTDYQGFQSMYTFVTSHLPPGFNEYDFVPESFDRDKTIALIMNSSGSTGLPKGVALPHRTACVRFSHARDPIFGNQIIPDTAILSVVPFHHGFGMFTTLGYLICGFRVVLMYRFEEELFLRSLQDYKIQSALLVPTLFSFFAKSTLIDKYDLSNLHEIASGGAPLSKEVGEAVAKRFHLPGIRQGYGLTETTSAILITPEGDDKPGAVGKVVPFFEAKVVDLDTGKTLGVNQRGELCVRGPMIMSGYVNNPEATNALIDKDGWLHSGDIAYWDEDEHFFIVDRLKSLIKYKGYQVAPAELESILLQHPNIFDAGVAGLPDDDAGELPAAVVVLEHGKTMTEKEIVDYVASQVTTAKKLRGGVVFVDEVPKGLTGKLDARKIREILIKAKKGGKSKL
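Biochemical qHTS of compounds, final roughly 60 µM downward over six points, against 10 nM purified firefly luciferase using Km concentrations of substrates (10 uM D-luciferin, 10 uM ATP) in Tris acetate pH 7.5 buffer; luminescence output.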
Each line names hits and unclear results; the compound was inactive in the other large screens. The list is not random: actives were taken first. Their share in the collection is about 7.5%. Calls follow the shape of the dose curve; as a rule, active = well fitted curve in the direction sought with a large enough effect; inconclusive = small, poorly fitted or top-dose-only effect, or another doubt; inactive = no such curve, though single readings can be large; an effect the other way counts as inactive or inconclusive.

CC(NC(=O)COc1ccccc1)C(=O)N1CCN(c2ccc(F)cc2)CC1 (stereo not given)	none (no result: NPC1 prom act, SMN2 splice up, Rab9 promoter act, FLuc modulator)
CC(/C=C/c1ccco1)=N/NC(=O)c1ccc(C)nc1	none (no result: SMN2 splice up)
OCc1cc(Br)ccc1OCc1nc2ccccc2s1	NPC1 prom act 3.16µM, ELG1 genotoxic inconclusive, Rab9 promoter act 2.82µM, FLuc modulator 5.36µM (no result: SMN2 splice up)
Cc1ccc(C(=O)Cn2c3c(sc2=N)CCCC3)cc1	SMN2 splice up 0.501µM (no result: NPC1 prom act, ELG1 genotoxic, Rab9 promoter act, FLuc modulator)
O=C(Nc1ccc(NC(=O)C23CC4CC(CC(C4)C2)C3)cn1)c1ccco1	NPC1 prom act 1µM, ELG1 genotoxic 2.31µM, FLuc modulator 6.01µM
O=C(COC(=O)c1cc([N+](=O)[O-])ccc1N1CCOCC1)NCc1ccc(F)cc1	none (no result: SMN2 splice up)
c1coc(CSc2ncnc3c2oc2ccccc23)c1	ELG1 genotoxic inconclusive, FLuc modulator 19µM (no result: SMN2 splice up)
CCCCOC(=O)Nc1ccc(C(C)C)cc1	NPC1 prom act inconclusive, ELG1 genotoxic inconclusive, SMN2 splice up 14µM, Rab9 promoter act inconclusive, FLuc modulator 9.5µM
CCOc1ccc2nc(NC(=O)Nc3ccccc3)sc2c1	NPC1 prom act inconclusive, ELG1 genotoxic inconclusive, SMN2 splice up 11µM, Rab9 promoter act 1.4µM, FLuc modulator 0.85µM
CN1CCN(CCC(=O)Nc2ccc(C3CCCC3)cc2)CC1	none
Cc1ccc(C(=O)Nc2nc(-c3ccccn3)cs2)s1	ELG1 genotoxic 15µM, FLuc modulator 6.7µM (no result: SMN2 splice up)
CC1(C)OC2OC(C(=O)N/N=C/c3ccccc3F)C3OC(C)(C)OC3C2O1 (stereo not given)	none
O=C(Cn1c(=O)cnc2ccccc21)NNC(=O)c1ccc(Cl)cc1	none (no result: SMN2 splice up)
CC(C)(C)OC(=O)N1CCC[C@H]1C(=O)N/N=C/c1cccc2nccnc12	FLuc modulator 16.9µM (no result: SMN2 splice up)
Cc1ccccc1C(=O)Nc1ccc2c(c1)OCCO2	NPC1 prom act 0.501µM, ELG1 genotoxic 1.83µM, Rab9 promoter act 0.398µM, FLuc modulator 2.39µM (no result: SMN2 splice up)
CN(c1ccccc1)S(=O)(=O)c1ccc(NC(=S)Nc2ccccc2)cc1	none
COCc1ccc([C@@H]2C[C@H]3CN(Cc4cccnc4)C(=O)[C@]34CCCN24)o1	none (no result: SMN2 splice up)
C(=N\N1CCN(Cc2ccccc2)CC1)/c1cccs1	ELG1 genotoxic inconclusive, FLuc modulator inconclusive
CCCCn1c(N)c(N(CC(C)C)C(=O)CN(C)S(=O)(=O)c2ccc(NC(C)=O)cc2)c(=O)[nH]c1=O	none (no result: SMN2 splice up)
CCn1ncc(/C=N\NC(=O)Cc2ccc([N+](=O)[O-])cc2)c1C	none
COc1cccc(-c2nn(-c3ccccc3)cc2/C=C\C(=O)c2cccs2)c1	FLuc modulator 7.6µM
Cc1ccc(C(=O)CSc2nnc(C3CC3)n2C2CC2)s1	NPC1 prom act inconclusive, ELG1 genotoxic inconclusive, Rab9 promoter act inconclusive, FLuc modulator 19µM (no result: SMN2 splice up)
Cc1ccccc1NC(=O)c1sc(Cl)nc1C	none
CCn1cnc2cc(NCc3ccncc3)ccc21	none (no result: SMN2 splice up)
C/C(=N\Nc1ccc(Cl)c(C(=O)O)c1)c1ccc(Br)s1	FLuc modulator inconclusive (no result: SMN2 splice up)
Fc1ccc(-c2cc3nc4c(c(N5CCOCC5)n3n2)CCCC4)cc1	FLuc modulator 21.3µM
CC(C)(C)c1ccc(C(=O)NCC(=O)OCC(=O)Nc2nc(-c3ccc(F)cc3)cs2)cc1	FLuc modulator 13.5µM
Cc1ccn2cc(-c3cccc(NC(=O)CCC(=O)O)c3)nc2c1	FLuc modulator 0.849µM (no result: SMN2 splice up)
CC(=O)Oc1ccc(NC(=O)CSc2ccccc2)cc1	ELG1 genotoxic 15µM, SMN2 splice up inconclusive, FLuc modulator inconclusive
Cc1ccc(-c2nc3ccccc3s2)cc1NC(=S)NC(=O)c1cccc2ccccc12	ELG1 genotoxic inconclusive, SMN2 splice up inconclusive, FLuc modulator 11µM
COc1ccc(CCn2c(O)cc3nn(-c4nc5ccccc5s4)c(=O)c-3c2C)cc1	NPC1 prom act 2.8µM, Rab9 promoter act inconclusive, FLuc modulator 9.5µM (no result: SMN2 splice up)
CCn1cc(-c2cc(C(=O)O)c3ccccc3n2)c(C)n1	FLuc modulator 9.53µM
COc1ccc(-c2cn3cccnc3n2)cc1Br	ELG1 genotoxic inconclusive, SMN2 splice up inconclusive, FLuc modulator 19µM

Assay outcomes (PubChem BioAssay)
